This passage reports cell growth results from the supplement of paper PMC3484114.

The structures appear in SMILES notation. ± gives the standard deviation.

The subject of this assay is OVCAR-3-derived ovarian cancer stem-like cells (spheroids). Nature of the assay: cell growth relative to untreated control; higher = more growth (less inhibition). The note with it: 2.29 µM; 96 h. The essentials: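 Stem-like cells derived from OVCAR-3 spheroids were dissociated with trypsin and seeded at 50,000 cells/mL in stem cell medium in ultra-low attachment 96-well plates, then preincubated for 24 h. Each compound was added at 2.29 uM to 4 replicate wells and left for 96 h at 37°C, 5% CO2. Viability came from TOX8 resazurin fluorescence (ex 560/em 590 nm) read after 4 h. Percent growth was expressed relative to untreated wells, after blank subtraction and removal of outliers by the Grubbs test.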
In the case of `C=C(Cl)C(Cl)(CBr)CCC(Br)C(C)(C)Cl` (stereo unspecified), the cell growth worked out at 70.7 ± 16%.
With `CC(=O)OC[C@H]1O[C@@H](NC(=O)N(CCCl)N=O)[C@H](OC(C)=O)[C@@H](OC(C)=O)[C@@H]1OC(C)=O`, the cell growth is 115 ± 15%.
The molecule `CCOC(=O)c1sc2[n+](c1C)C(=O)/C(=C/c1ccc([N+](=O)[O-])cc1)S2` returned a cell growth of 94.2 ± 27%.
For `NC1=C(Br)C(=O)c2ncccc2C1=O`, the cell growth stood at 15.3 ± 3.8%.
The molecule `CCn1c(O)c(C=Nc2ccccc2)s/c1=N/Nc1ncc(CC(=O)Nc2ccccc2C)s1` had a cell growth of 95.9 ± 16%.
Then `CN1C(c2ccccc2)CC(=NO)CC1c1ccccc1` (stereo unspecified), with 99.7 ± 13%; and `CCC12C[N+]3([O-])CCc4c([nH]c5ccccc45)C(C(=O)OC)(c4cc5c(cc4OC)N(C)C4C(O)(C(=O)OC)C(OC(C)=O)C6(CC)C=CCN7CCC54C76)CC(C3)C1O2` (stereo unspecified), with 27.9 ± 4.2%; and `N=N/C(=C\c1c(O)[nH]c2ccccc12)c1ccccc1`, with 64.5 ± 16%.
In turn, `CCCCCCCCCCSCC(CO)NC(=O)/C=C/c1c(C)[nH]c(=O)[nH]c1=O` (stereo unspecified) displayed a cell growth of 107 ± 23%.
`CC(=O)C1=C(O)C2(O)C(=O)c3c(c(C)c4ccc(C)c(O)c4c3O)CC2C(N)C1=O` (stereo unspecified) gave a cell growth of 118 ± 30%.
For `CCOC(=O)NC(Nc1ccc(F)cc1)(C(=O)OCC)C(F)(F)F` (stereo unspecified), the cell growth is 199 ± 130%.
The molecule `CN(C)CCN1C(=O)c2cccc3cc(N)cc(c23)C1=O` displayed a cell growth of 60.2 ± 11%.
As for `CN(C)c1cccc(/C=C(\C#N)c2ccccc2)c1`, the cell growth is 66.6 ± 7.2%.
Take `Nc1nc(Cl)nc2c1ncn2[C@H]1C[C@H](O)[C@@H](CO)O1`: the cell growth amounted to 82.7 ± 17%.
Consider `O=C1C(CN2CCCCC2)CCCC1CN1CCCCC1` (stereo unspecified), for which the cell growth was 62.5 ± 28%.
Molecule `COc1ccc2cc1Oc1ccc(cc1)CC1c3cc(c(OC)cc3CCN1C)Oc1c(OC)c(OC)cc3c1C(C2)N(C)CC3` (stereo unspecified) showed a cell growth of 88.5 ± 18%.
